Laboratory results taken from PubChem BioAssay (NCI).
This is part of a sample that, as a whole, favours compounds with a hit. Of some 79,000 tested, about 15% had one in any assay. Active and inactive are the calls of the source. Rule as the data show it: active = growth inhibition above about 70%; inactive = the rest.

experiment: NCI Yeast Anticancer Drug Screen. Data for the bub3 strain (AID 167); conditions: S. cerevisiae bub3 mutant strain, at 5.0 µM (retest, dose inferred, filed as 0.5), active compounds read high
Outline: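 Yeast carrying a defined mutation is treated with each compound, and growth is compared with that of vehicle-exposed cells to give inhibition.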

Row | Compound | growth inhibition
1 | C1=NC2c3ccccc3Cc3cccc1c32 (stereo not drawn) | 2% (inactive)
2 | COc1ccc2c(c1)CN([C@@H](C)[C@H]1CC[C@H]3[C@@H]4CC[C@H]5C[C@@H](O)CC[C@]5(C)[C@H]4CC[C@]13C)CO2 | 91% (active)
3 | Cc1c(N)nc(C(CC(N)=O)NCC(N)C(N)=O)nc1C(=O)NC(C(=O)NC(C)C(O)C(C)C(=O)NC(C(=O)NCCc1nc(-c2nc(C(=O)NCCCNCCCc3ccccn3)cs2)cs1)C(C)O)C(OC1OC(CO)C(O)C(O)C1OC1OC(CO)C(O)C(OC(N)=O)C1O)c1cnc[nH]1 (stereo not drawn) | 97% (active)
4 | COc1cc2c(cc1O)-c1c(cnn1-c1ccccc1)CCC2 | -7% (inactive)
5 | CN(C)CC(CN(C)C)C(=O)c1ccc(Oc2ccc(Cl)cc2)cc1 | 72% (active)
6 | N#CCCN(CCC#N)Cc1c(O)c(O)c(CN(CCC#N)CCC#N)c2ccccc12 | -3% (inactive)
7 | Cc1cc2c(c([N+](=O)[O-])c1C)C(=O)C(Br)=C(N)C2=O | 87% (active)
8 | O=C(O)CSC(=S)N1CCCC1 | 2% (inactive)
9 | CNC1=C2NC(=O)/C(C)=C\C=C\C(C)C(O)C(C)C(O)C(C)C(OC(C)=O)C(C)C(OC)/C=C/OC3(C)Oc4c(C)c(O)c(c(c4C3=O)C1=O)C2=O (stereo not drawn) | -2% (inactive)
10 | O=c1c(Cl)nsnc1Cl | 100% (active)
11 | CC(NC(=O)OCc1ccccc1)C(=O)NNc1ccccc1Cl (stereo not drawn) | 73% (active)
12 | O=C(OCc1ccccc1CN1CCOCC1)c1cccc(Br)c1 | 2% (inactive)
13 | OC(COc1ccc(Cl)cc1)COc1ccc(Cl)cc1 | -8% (inactive)
14 | Cc1c(-c2ccc(C(=N)N)cc2)oc(-c2ccc(C(=N)N)cc2)c1C | 87% (active)
15 | COC(=O)[C@@]12OC[C@]34[C@H]([C@@H](O)[C@@H]1O)[C@@]1(C)CC(=O)C(O)=C(C)[C@@H]1C[C@H]3OC(=O)[C@H](OC(=O)C(Cc1ccccc1)NC(=O)OC(C)(C)C)[C@@H]24 (stereo partly drawn) | 31% (inactive)
16 | CCCCCCCCCCCCCCCC(=O)NCC[N+](C)(CC)CC | 2% (inactive)
17 | Oc1ccc(CCCCCc2ccc(O)cc2)cc1 | 13% (inactive)
18 | NN(Cc1ccccc1)c1ccccc1 | 40% (inactive)
19 | CCOC(=O)c1[nH]cc(C)c1-c1ccc2c(-c3ccccc3)nc3ccccc3n12 | 9% (inactive)
20 | COC(=O)c1cn(NS(=O)(=O)c2ccc(OC)cc2)cc1C(=O)OC | -5% (inactive)

Row | Compound | growth inhibition
21 | CN(C)c1cc2c(cc1[N+](=O)[O-])-c1ccccc1C2O (stereo not drawn) | -6% (inactive)
22 | CN(C)CCOc1cc2c(c3ccccc13)-c1ccccc1C2O (stereo not drawn) | 2% (inactive)
23 | BrC(Br)([P+](c1ccccc1)(c1ccccc1)c1ccccc1)[P+](c1ccccc1)(c1ccccc1)c1ccccc1 | 4% (inactive)
24 | CCOCCNc1ncnc2c1cnn2C | 0% (inactive)
25 | C[C@H](CCC1=NCCN1)[C@H]1CC[C@H]2[C@@H]3CC[C@@H]4C[C@H](O)CC[C@]4(C)[C@H]3C[C@H](O)[C@]12C | -10% (inactive)
26 | CCOC(=O)C1=C(c2ccccc2)N(C)c2ccccc2S1 | 2% (inactive)
27 | C(=P(c1ccccc1)(c1ccccc1)c1ccccc1)[P+](c1ccccc1)(c1ccccc1)c1ccccc1.[Br][Cu][Br] | 98% (active)
28 | COc1ccc(N(C)Sc2ccccc2)cc1 | 12% (inactive)
29 | COc1ccc(Cc2c(-c3ccc(C)cc3)n[nH]c(=O)c2C2C(=O)N(c3ccccc3)N=C2c2ccccc2)cc1 (stereo not drawn) | 63% (inactive)
30 | N#CSC#CCCC#CSC#N | 100% (active)
31 | c1ccc2c(c1)OCC(CNCCNCC1COc3ccccc3O1)O2 (stereo not drawn) | 43% (inactive)
32 | CC(C)(C)OC(=O)N[C@H]1CC2(C=C(Cl)C(=O)C(Cl)=C2)OC1=O | 14% (inactive)
33 | c1ccc([P+](c2ccccc2)(c2ccccc2)C2CCCC2)cc1 | 0% (inactive)
34 | COc1ccc2nc(-c3ccc(Cl)cc3)[nH]c2c1 | 3% (inactive)
35 | CC[C@H](CC[C@@H](C)C1CC[C@H]2[C@@H]3CCC4=CC(=O)CC[C@]4(C)[C@H]3CC[C@]12C)C(C)C (stereo partly drawn) | -10% (inactive)
36 | CCOC(=O)N/N=C/c1ccc(N(C)CCC#N)cc1 | 22% (inactive)
37 | CC(Br)C(=O)c1ccc2cc(Cl)c3ccccc3c2c1 (stereo not drawn) | 0% (inactive)
38 | Cc1ccc(-n2cc(-c3ccc(Cl)cc3)c3c(NN)ncnc32)cc1 | -19% (inactive)
39 | O=C1c2ccccc2C(=O)c2c1ccc(C(=O)O)c2-c1ccc2ccccc2c1 | -3% (inactive)

same assay, conditions: S. cerevisiae bub3 mutant strain, at 50.0 µM (retest, dose inferred, filed as 5.0), active compounds read high

Row | Compound | growth inhibition
40 | C1=NC2c3ccccc3Cc3cccc1c32 (stereo not drawn) | 97% (active)
41 | COc1ccc2c(c1)CN([C@@H](C)[C@H]1CC[C@H]3[C@@H]4CC[C@H]5C[C@@H](O)CC[C@]5(C)[C@H]4CC[C@]13C)CO2 | 99% (active)
42 | Cc1c(N)nc(C(CC(N)=O)NCC(N)C(N)=O)nc1C(=O)NC(C(=O)NC(C)C(O)C(C)C(=O)NC(C(=O)NCCc1nc(-c2nc(C(=O)NCCCNCCCc3ccccn3)cs2)cs1)C(C)O)C(OC1OC(CO)C(O)C(O)C1OC1OC(CO)C(O)C(OC(N)=O)C1O)c1cnc[nH]1 (stereo not drawn) | 98% (active)
43 | COc1cc2c(cc1O)-c1c(cnn1-c1ccccc1)CCC2 | 86% (active)
44 | CN(C)CC(CN(C)C)C(=O)c1ccc(Oc2ccc(Cl)cc2)cc1 | 99% (active)
45 | N#CCCN(CCC#N)Cc1c(O)c(O)c(CN(CCC#N)CCC#N)c2ccccc12 | 26% (inactive)
46 | Cc1cc2c(c([N+](=O)[O-])c1C)C(=O)C(Br)=C(N)C2=O | 96% (active)
47 | O=C(O)CSC(=S)N1CCCC1 | -3% (inactive)
48 | CNC1=C2NC(=O)/C(C)=C\C=C\C(C)C(O)C(C)C(O)C(C)C(OC(C)=O)C(C)C(OC)/C=C/OC3(C)Oc4c(C)c(O)c(c(c4C3=O)C1=O)C2=O (stereo not drawn) | 58% (inactive)
49 | O=c1c(Cl)nsnc1Cl | 100% (active)
50 | CC(NC(=O)OCc1ccccc1)C(=O)NNc1ccccc1Cl (stereo not drawn) | 42% (inactive)
51 | O=C(OCc1ccccc1CN1CCOCC1)c1cccc(Br)c1 | 42% (inactive)
52 | OC(COc1ccc(Cl)cc1)COc1ccc(Cl)cc1 | 92% (active)
53 | Cc1c(-c2ccc(C(=N)N)cc2)oc(-c2ccc(C(=N)N)cc2)c1C | 99% (active)
54 | COC(=O)[C@@]12OC[C@]34[C@H]([C@@H](O)[C@@H]1O)[C@@]1(C)CC(=O)C(O)=C(C)[C@@H]1C[C@H]3OC(=O)[C@H](OC(=O)C(Cc1ccccc1)NC(=O)OC(C)(C)C)[C@@H]24 (stereo partly drawn) | 80% (active)
55 | CCCCCCCCCCCCCCCC(=O)NCC[N+](C)(CC)CC | 19% (inactive)
56 | Oc1ccc(CCCCCc2ccc(O)cc2)cc1 | 100% (active)
57 | NN(Cc1ccccc1)c1ccccc1 | 99% (active)
58 | CCOC(=O)c1[nH]cc(C)c1-c1ccc2c(-c3ccccc3)nc3ccccc3n12 | 79% (active)
59 | COC(=O)c1cn(NS(=O)(=O)c2ccc(OC)cc2)cc1C(=O)OC | 8% (inactive)

Row | Compound | growth inhibition
60 | CN(C)c1cc2c(cc1[N+](=O)[O-])-c1ccccc1C2O (stereo not drawn) | 60% (inactive)
61 | CN(C)CCOc1cc2c(c3ccccc13)-c1ccccc1C2O (stereo not drawn) | 34% (inactive)
62 | BrC(Br)([P+](c1ccccc1)(c1ccccc1)c1ccccc1)[P+](c1ccccc1)(c1ccccc1)c1ccccc1 | 42% (inactive)
63 | CCOCCNc1ncnc2c1cnn2C | 2% (inactive)
64 | C[C@H](CCC1=NCCN1)[C@H]1CC[C@H]2[C@@H]3CC[C@@H]4C[C@H](O)CC[C@]4(C)[C@H]3C[C@H](O)[C@]12C | 99% (active)
65 | CCOC(=O)C1=C(c2ccccc2)N(C)c2ccccc2S1 | 78% (active)
66 | C(=P(c1ccccc1)(c1ccccc1)c1ccccc1)[P+](c1ccccc1)(c1ccccc1)c1ccccc1.[Br][Cu][Br] | 99% (active)
67 | COc1ccc(N(C)Sc2ccccc2)cc1 | 90% (active)
68 | COc1ccc(Cc2c(-c3ccc(C)cc3)n[nH]c(=O)c2C2C(=O)N(c3ccccc3)N=C2c2ccccc2)cc1 (stereo not drawn) | 96% (active)
69 | N#CSC#CCCC#CSC#N | 98% (active)
70 | c1ccc2c(c1)OCC(CNCCNCC1COc3ccccc3O1)O2 (stereo not drawn) | 55% (inactive)
71 | CC(C)(C)OC(=O)N[C@H]1CC2(C=C(Cl)C(=O)C(Cl)=C2)OC1=O | 83% (active)
72 | c1ccc([P+](c2ccccc2)(c2ccccc2)C2CCCC2)cc1 | -1% (inactive)
73 | COc1ccc2nc(-c3ccc(Cl)cc3)[nH]c2c1 | 90% (active)
74 | CC[C@H](CC[C@@H](C)C1CC[C@H]2[C@@H]3CCC4=CC(=O)CC[C@]4(C)[C@H]3CC[C@]12C)C(C)C (stereo partly drawn) | 29% (inactive)
75 | CCOC(=O)N/N=C/c1ccc(N(C)CCC#N)cc1 | 15% (inactive)
76 | CC(Br)C(=O)c1ccc2cc(Cl)c3ccccc3c2c1 (stereo not drawn) | 99% (active)
77 | Cc1ccc(-n2cc(-c3ccc(Cl)cc3)c3c(NN)ncnc32)cc1 | 53% (inactive)
78 | O=C1c2ccccc2C(=O)c2c1ccc(C(=O)O)c2-c1ccc2ccccc2c1 | 98% (active)
